p53 reactivation: re-activators of mutant p53. H1299 p53-A138V BP100-luciferase reporter, luminescence, 24 h. Potency, µM (series often up to 92.2 µM), actives largely listed as activators. 0.063% of 320,000 active; also: nearly all actives have a fitted effect of over 45% in size
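p53-null H1299 cells stably carrying temperature-sensitive p53-A138V and a BP100-luciferase reporter were pinned with compounds (4-point, 1:5 series) and held 24 hrs at 37 deg C. Luminescence was read 10 min after detection reagent.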
ELG1 genotoxic: induces genotoxicity in HEK293T cells with luciferase-tagged ELG1 | HEK293T ELG1-luciferase reporter, luminescence, 16 h | Potency, µM (top dose mostly 46 µM), actives largely listed as activators | 1.3% of 330,000 active; also: nearly all actives have a fitted effect of over 60% in size
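Step 1: seed 2,000 HEK293T ELG1-luciferase cells per well. Step 2: add compound or DMSO, incubate 16 hr at 37 °C. Step 3: ONE-Glo, 30 min at room temperature, read luminescence.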
SMN2 splice enh: increases expression of the SMN2 splice variant. HEK293 SMN2-luciferase splicing reporter, luminescence, 30-36 h. Potency, µM (top dose mostly 46.1 µM), usual class: activators. 2.8% of 210,000 active. AID 1458; also: nearly all actives have a fitted effect of over 55% in size
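HEK293 cells carry an SMN2 minigene-luciferase reporter in which exon 7 inclusion puts luciferase in frame. Cells were seeded at 2000 cells/well, attached for 10-12 hours, then exposed to compounds for 30-36 hours at 37C before ONE-Glo luminescence.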
NPC1 promoter act: activates the NPC1 promoter. 2.4% of 320,000 active. Potency, µM (titrated, usually from 9.22 µM), usual class: activators. AID 485313. Huh7 NPC1 promoter luciferase reporter, 24 h; also: nearly all actives have a fitted effect of over 60% in size
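In 1536-well qHTS, Huh7 cells harboring an NPC1 promoter–luciferase construct received compound for 24 h; activation was quantified by luminescence following luciferase reagent addition.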
Rab9 promoter act: Rab9 promoter activation | Huh7 Rab9 promoter-luciferase reporter, luminescence, 24 h | Potency, µM (top dose mostly 9.22 µM), most hits filed as activators | 2.8% of 320,000 active; also: nearly all actives have a fitted effect of over 60% in size
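Huh7 cells stably carrying Rab9 promoter–luciferase reporter, plated 1500 cells/well, compound added after 2 h and incubated 24 h at 37 °C; luciferase luminescence then read after 10 min with detection reagent.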
FLuc modulator: counter-screen for miR-21 project: firefly luciferase inhibitors or activators. P08659. purified FLuc, Km substrates, luminescence inhibition. Potency, µM (highest dose often 57.5 µM), most hits filed as inhibitors. 6.9% of 360,000 active. AID 588342; also: nearly all actives have a fitted effect of over 55% in size
Target sequence (P08659 whole entry, looked up): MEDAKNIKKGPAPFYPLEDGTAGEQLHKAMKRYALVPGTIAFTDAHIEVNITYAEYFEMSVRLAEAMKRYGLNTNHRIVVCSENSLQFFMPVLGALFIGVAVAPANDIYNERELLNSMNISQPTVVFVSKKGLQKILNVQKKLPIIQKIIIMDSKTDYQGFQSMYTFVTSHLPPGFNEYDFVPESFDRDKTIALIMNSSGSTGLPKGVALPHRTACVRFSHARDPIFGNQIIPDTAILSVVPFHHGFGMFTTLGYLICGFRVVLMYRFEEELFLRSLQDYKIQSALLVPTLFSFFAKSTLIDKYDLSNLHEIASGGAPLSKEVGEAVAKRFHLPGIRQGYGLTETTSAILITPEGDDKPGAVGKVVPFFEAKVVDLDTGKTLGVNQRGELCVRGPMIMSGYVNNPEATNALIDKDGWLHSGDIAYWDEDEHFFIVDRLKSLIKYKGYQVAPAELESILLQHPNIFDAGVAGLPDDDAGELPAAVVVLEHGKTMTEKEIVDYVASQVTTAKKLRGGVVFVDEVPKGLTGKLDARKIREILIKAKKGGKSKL
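Biochemical qHTS of compounds, final roughly 60 µM downward over six points, against 10 nM purified firefly luciferase using Km concentrations of substrates (10 uM D-luciferin, 10 uM ATP) in Tris acetate pH 7.5 buffer; luminescence output.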
A number is an active result; [ ] = another dose, or the depositor's remark. Most compounds without a hit are left out; they make up all but 7.4% or so of the library. Calls follow the shape of the dose curve; as a rule, active = well fitted curve in the direction sought with a large enough effect; inconclusive = small, poorly fitted or top-dose-only effect, or another doubt; inactive = no such curve, though single readings can be large; an effect the other way counts as inactive or inconclusive.

What do the screens show for `COC1=C(Nc2ccccc2OC)C(=O)c2ccccc2C1=O`?
p53 reactivation: inactive; ELG1 genotoxic: inactive; NPC1 promoter act: inactive; Rab9 promoter act: inactive; FLuc modulator: inconclusive

Results for CCOc1ccc(S(=O)(=O)N2CCCCC2)cc1NC(=O)CN1C(=O)NC(C)(C2CC2)C1=O (stereo not given) ?
p53 reactivation: inactive; ELG1 genotoxic: inactive; NPC1 promoter act: inactive; Rab9 promoter act: inactive

How did Brc1cc(Oc2cc(Br)c(Br)c(Br)c2Br)c(Br)c(Br)c1Br do in these assays?
SMN2 splice enh: inactive

What do the screens show for `COc1nc(C)ccc1-c1noc(-c2ccco2)n1`?
p53 reactivation: inconclusive; ELG1 genotoxic: inconclusive; SMN2 splice enh: 5.6µM; NPC1 promoter act: 1.4µM; Rab9 promoter act: 1.3µM; FLuc modulator: 3.8µM

How did CCC(C)S(=O)(=O)c1oc(-c2ccc(F)cc2)nc1S(=O)(=O)c1ccc(F)cc1 (stereo not given) do in these assays?
SMN2 splice enh: inactive; FLuc modulator: inactive

What do the screens show for `CC1(C)CC(=O)C(N=Nc2ccc(OC(F)F)cc2)=C(O)C1`?
p53 reactivation: inactive; ELG1 genotoxic: inconclusive; SMN2 splice enh: inactive; NPC1 promoter act: inactive; Rab9 promoter act: inactive; FLuc modulator: 17µM

Results for CN(CC(=O)Nc1cccc(F)c1)C(=O)c1cc(-c2ccccc2)nc2ccccc12 ?
p53 reactivation: inactive; ELG1 genotoxic: inactive; NPC1 promoter act: inactive; Rab9 promoter act: inactive; FLuc modulator: inactive

What do the screens show for `O=C(NCCc1c[nH]c2ccccc12)/C(=C\c1ccco1)NC(=O)c1ccco1`?
p53 reactivation: inactive; ELG1 genotoxic: inactive; SMN2 splice enh: inactive; NPC1 promoter act: inactive; Rab9 promoter act: inactive; FLuc modulator: inactive

What do the screens show for `CCOC(=O)C1CCN(C(=O)c2cc3cc4ccc(OC)cc4nc3o2)CC1`?
p53 reactivation: inactive; ELG1 genotoxic: inconclusive; NPC1 promoter act: 0.63µM; Rab9 promoter act: 0.89µM; FLuc modulator: inconclusive

Results for CCOCCn1ccc2c(OCC(=O)Nc3cccc(F)c3)cccc2c1=O ?
FLuc modulator: inactive

What do the screens show for `Nc1nc(-c2ccc3c(c2)CCO3)cs1`?
p53 reactivation: inactive; ELG1 genotoxic: inactive; SMN2 splice enh: 10µM; NPC1 promoter act: inactive; Rab9 promoter act: inconclusive; FLuc modulator: inconclusive

Results for O=C(Nc1c(C(=O)N2CCN(c3ccccn3)CC2)oc2ccccc12)c1ccc([N+](=O)[O-])cc1 ?
p53 reactivation: inactive; ELG1 genotoxic: inactive[9.26 µM]; NPC1 promoter act: inactive; Rab9 promoter act: inactive; FLuc modulator: 6.7µM

Results for CCOc1ccc2nc(NC(=O)C3CCN(C(=O)c4ccco4)CC3)sc2c1 ?
p53 reactivation: inconclusive; ELG1 genotoxic: inconclusive; NPC1 promoter act: inconclusive; Rab9 promoter act: inconclusive; FLuc modulator: 15.1µM

Results for Cc1nc(CCNC(=O)c2cc(COc3ccc(F)cc3Cl)on2)sc1C ?
p53 reactivation: inactive; ELG1 genotoxic: inactive; NPC1 promoter act: inactive; Rab9 promoter act: inactive; FLuc modulator: 21.3µM

What do the screens show for `COc1cc(N)c(Cl)cc1C(=O)OCC(=O)N1CCc2ccccc21`?
p53 reactivation: inactive; ELG1 genotoxic: inactive; NPC1 promoter act: inactive; Rab9 promoter act: inactive; FLuc modulator: inactive

What do the screens show for `COC(=O)Cc1c(C)nc2nc(-c3ccc(C)cc3)[nH]n2c1=O`?
p53 reactivation: inactive; ELG1 genotoxic: inconclusive; SMN2 splice enh: inactive; NPC1 promoter act: inactive; Rab9 promoter act: inactive; FLuc modulator: 8.5µM

Results for C=C(C)C(=O)c1cccs1 ?
SMN2 splice enh: inactive

What do the screens show for `O=C(OCC(=O)N1CCc2ccccc21)c1ccccc1`?
p53 reactivation: inactive; ELG1 genotoxic: inconclusive; SMN2 splice enh: inactive; NPC1 promoter act: inactive; Rab9 promoter act: inactive; FLuc modulator: 9.5µM

How did CSc1ccccc1NC(=O)Nc1cccc(Cl)c1Cl do in these assays?
p53 reactivation: inactive; ELG1 genotoxic: inactive; SMN2 splice enh: inactive; NPC1 promoter act: inactive; Rab9 promoter act: inactive; FLuc modulator: inactive

How did Nc1ccccc1C(=O)NNC(=O)C(=O)/C=C(\O)c1ccccc1 do in these assays?
p53 reactivation: inactive; ELG1 genotoxic: inactive; NPC1 promoter act: inactive; Rab9 promoter act: inactive; FLuc modulator: 13.5µM

What do the screens show for `Cn1ccc(C(=O)Nc2ccc3c(c2)OCCO3)n1`?
p53 reactivation: inactive; ELG1 genotoxic: 5.8µM; NPC1 promoter act: 0.89µM; Rab9 promoter act: 0.71µM; FLuc modulator: inconclusive

How did Cc1ccccc1NC(=O)Nc1nc2ccc(S(C)(=O)=O)cc2s1 do in these assays?
p53 reactivation: inactive; ELG1 genotoxic: inactive; SMN2 splice enh: inconclusive; NPC1 promoter act: 3.98µM; Rab9 promoter act: inconclusive; FLuc modulator: inactive

What do the screens show for `Cc1cc(C(=O)CSc2nc3ccccc3[nH]2)c(C)n1C`?
ELG1 genotoxic: inconclusive; SMN2 splice enh: 3.16µM; NPC1 promoter act: 0.398µM; Rab9 promoter act: 0.447µM; FLuc modulator: 3.38µM

Results for Cc1ccc(-c2cc(C(=O)N/N=C/C(Br)=C/c3ccccc3)n[nH]2)o1 ?
p53 reactivation: inactive; ELG1 genotoxic: inactive; SMN2 splice enh: inactive; NPC1 promoter act: inactive; Rab9 promoter act: inactive; FLuc modulator: 24µM

What do the screens show for `O=C(CN1C(=O)NC2(CCCC2)C1=O)Nc1nc2ccccc2s1`?
p53 reactivation: inactive; ELG1 genotoxic: inactive; NPC1 promoter act: inactive; Rab9 promoter act: inactive; FLuc modulator: inconclusive

Results for Cc1sc(NC(=O)C2CCCCC2)c(C#N)c1-c1ccccc1 ?
p53 reactivation: inconclusive; ELG1 genotoxic: inconclusive; SMN2 splice enh: inconclusive; NPC1 promoter act: inconclusive; Rab9 promoter act: 4µM; FLuc modulator: 6.7µM

What do the screens show for `O=C(Oc1ccccc1/C=C\C(=O)c1cc2ccccc2o1)c1cccc(F)c1`?
p53 reactivation: inconclusive; ELG1 genotoxic: inconclusive; SMN2 splice enh: inactive; NPC1 promoter act: inactive; Rab9 promoter act: inconclusive; FLuc modulator: 8.5µM

What do the screens show for `c1ccc(N2CCCCC2)c(Nc2nc3ccccc3n3cnnc23)c1`?
p53 reactivation: inactive; ELG1 genotoxic: inactive; NPC1 promoter act: inactive; Rab9 promoter act: inactive; FLuc modulator: inactive

How did COC(=O)[C@@]1(Cc2ccccc2)[C@H]2c3cc(C(=O)N4CCCC4)n(Cc4cccc5ccccc45)c3C[C@H]2CN1C(=O)c1ccccc1 do in these assays?
SMN2 splice enh: inactive

How did CSCCC(NC(=O)c1ccccc1)C(=O)N1CC(C)OC(C)C1 (stereo not given) do in these assays?
p53 reactivation: inactive; ELG1 genotoxic: inactive; NPC1 promoter act: inactive; Rab9 promoter act: inactive; FLuc modulator: inactive

Results for O=C(Nc1ccccc1)OC1CCS(=O)(=O)C1 (stereo not given) ?
p53 reactivation: inactive; ELG1 genotoxic: inactive; SMN2 splice enh: inactive; NPC1 promoter act: inactive; Rab9 promoter act: inactive; FLuc modulator: inactive

Results for NNc1nc(-c2ccccc2)nc2sc3c(c12)CCCC3 ?
p53 reactivation: inconclusive; ELG1 genotoxic: 1.3µM; SMN2 splice enh: inactive; NPC1 promoter act: 3.55µM; Rab9 promoter act: 2.24µM; FLuc modulator: 0.536µM

Results for COc1ccc(NC2=Nc3ccccc3CC2)cc1 ?
p53 reactivation: inconclusive; ELG1 genotoxic: 4.47µM; SMN2 splice enh: 12.6µM; NPC1 promoter act: 2.82µM; Rab9 promoter act: 1.58µM; FLuc modulator: 10.7µM
